The supplement of paper PMC9254222
The full ranking holds about 1,100 compounds; the median of “Renilla luciferase signal (cell health) relative to plate median” is about 0.97, and the highest 2% start at about 1.6. What follows is part of a selection rich in the highest values, with near analogues and random picks from the rest.

System: HEK293T (UBE3A T485A transfected, BAR Wnt reporter)
Experiment: Renilla luciferase signal (cell health) relative to plate median (fold (linear ratio)); higher = higher Renilla signal
Conditions: 24 h
Procedure, shortened: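 Wnt activity (firefly/Renilla ratio) and cell health (raw Renilla) were read with Dual-Glo luciferase and median-centred plate by plate. HEK293T cells, at 4500 cells/well in white 384-well plates with DMEM plus 10% FBS at 37°C and 5% CO2, carried a transfected BAR firefly luciferase Wnt reporter, TK-Renilla and an expression plasmid. The chemicals were applied by robot at 0.01–100 uM for 24 h, beginning four hours after transfection, and results were averaged across four biological replicates.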

`CNC(=O)/C=C(\C)OP(=O)(OC)OC` [Monocrotophos] was tested. Which Renilla luciferase signal (concentration: 0.01 uM) did it give?
Its Renilla luciferase signal is 0.824.

And the Renilla luciferase signal (concentration: 0.1 uM)?
The Renilla luciferase signal was 0.815.

What about the Renilla luciferase signal (concentration: 1 uM) of the same molecule?
Its Renilla luciferase signal is 0.785.

And the Renilla luciferase signal (concentration: 10 uM)?
Its Renilla luciferase signal is 0.826.

And the Renilla luciferase signal (concentration: 100 uM)?
The Renilla luciferase signal was 1.45.

With `CN(C)C(=S)[S-].CN(C)C(=S)[S-].[Zn+2]` [Ziram] as the molecule, how does the Renilla luciferase signal (concentration: 0.1 uM) read?
Its Renilla luciferase signal is 0.814.

What about the Renilla luciferase signal (concentration: 1 uM) of the same molecule?
Its Renilla luciferase signal is 0.726.

What about the Renilla luciferase signal (concentration: 10 uM) of the same molecule?
The Renilla luciferase signal was 0.999.

What about the Renilla luciferase signal (concentration: 100 uM) of the same molecule?
Its Renilla luciferase signal is 0.0214.

Which results are given for `CCC(C)C1OC2(C=CC1C)CC1CC(CC=C(C)C(OC3CC(OC)C(OC4CC(OC)C([NH2+]C)C(C)O4)C(C)O3)C(C)C=CC=C3COC4C(O)C(C)=CC(C(=O)O1)C34O)O2.O=C([O-])c1ccccc1` (centres undefined) [Emamectin benzoate]?
Renilla luciferase signal (concentration: 0.01 uM): 1.02; Renilla luciferase signal (concentration: 0.1 uM): 1.08; Renilla luciferase signal (concentration: 1 uM): 0.877; Renilla luciferase signal (concentration: 10 uM): 0.0929; Renilla luciferase signal (concentration: 100 uM): 0.0231

What does the source list for `CCCSP(=O)(OCC)SCCC` [Ethoprop]?
Renilla luciferase signal (concentration: 0.01 uM): 1.13; Renilla luciferase signal (concentration: 0.1 uM): 0.976; Renilla luciferase signal (concentration: 1 uM): 1.08; Renilla luciferase signal (concentration: 10 uM): 1.1; Renilla luciferase signal (concentration: 100 uM): 1.86

For `CN/C(=N\[N+](=O)[O-])NCc1cnc(Cl)s1` [Clothianidin], which Renilla luciferase signal (concentration: 0.01 uM) is on record?
Its Renilla luciferase signal is 0.978.

What about the Renilla luciferase signal (concentration: 0.1 uM) of the same molecule?
The Renilla luciferase signal was 0.964.

What about the Renilla luciferase signal (concentration: 1 uM) of the same molecule?
The Renilla luciferase signal was 0.897.

And the Renilla luciferase signal (concentration: 10 uM)?
Its Renilla luciferase signal is 1.05.

And the Renilla luciferase signal (concentration: 100 uM)?
Its Renilla luciferase signal is 1.48.

How did the Renilla luciferase signal (concentration: 0.01 uM) turn out when `CCOP(=S)(OCC)OC(Cl)C(Cl)(Cl)Cl` (centres undefined) [Chlorethoxyfos] was run?
The Renilla luciferase signal was 0.648.

And the Renilla luciferase signal (concentration: 0.1 uM)?
The Renilla luciferase signal was 0.673.

And the Renilla luciferase signal (concentration: 1 uM)?
The Renilla luciferase signal was 0.754.

And the Renilla luciferase signal (concentration: 10 uM)?
The Renilla luciferase signal was 0.769.

And the Renilla luciferase signal (concentration: 100 uM)?
Its Renilla luciferase signal is 1.03.

With `Oc1ccc2ccc3cccc4ccc1c2c34` [1-Hydroxypyrene] as the molecule, how does the Renilla luciferase signal (concentration: 0.1 uM) read?
Its Renilla luciferase signal is 1.01.

And the Renilla luciferase signal (concentration: 1 uM)?
The Renilla luciferase signal was 1.06.

And the Renilla luciferase signal (concentration: 10 uM)?
The Renilla luciferase signal was 1.09.

And the Renilla luciferase signal (concentration: 100 uM)?
Its Renilla luciferase signal is 0.811.

`CC1C(c2ccc(Cl)cc2)SC(=O)N1C(=O)NC1CCCCC1` (centres undefined) [Hexythiazox] was tested. Which Renilla luciferase signal (concentration: 0.01 uM) did it give?
The Renilla luciferase signal was 0.957.

And the Renilla luciferase signal (concentration: 0.1 uM)?
Its Renilla luciferase signal is 0.999.

And the Renilla luciferase signal (concentration: 1 uM)?
Its Renilla luciferase signal is 0.929.

What about the Renilla luciferase signal (concentration: 10 uM) of the same molecule?
The Renilla luciferase signal was 0.977.

And the Renilla luciferase signal (concentration: 100 uM)?
The Renilla luciferase signal was 0.244.

With `O=C(O)CCCOc1ccc(Cl)cc1Cl` as the molecule, how does the Renilla luciferase signal (concentration: 0.01 uM) read?
Its Renilla luciferase signal is 1.02.

And the Renilla luciferase signal (concentration: 0.1 uM)?
The Renilla luciferase signal was 0.895.

And the Renilla luciferase signal (concentration: 1 uM)?
The Renilla luciferase signal was 0.898.

What about the Renilla luciferase signal (concentration: 10 uM) of the same molecule?
The Renilla luciferase signal was 0.957.

What about the Renilla luciferase signal (concentration: 100 uM) of the same molecule?
Its Renilla luciferase signal is 1.44.

With `NCCO.O=C(O)c1nc(Cl)ccc1Cl` [Clopyralid-olamine] as the molecule, how does the Renilla luciferase signal (concentration: 0.01 uM) read?
Its Renilla luciferase signal is 1.41.

What about the Renilla luciferase signal (concentration: 0.1 uM) of the same molecule?
Its Renilla luciferase signal is 1.18.

What about the Renilla luciferase signal (concentration: 1 uM) of the same molecule?
Its Renilla luciferase signal is 1.06.

And the Renilla luciferase signal (concentration: 10 uM)?
Its Renilla luciferase signal is 1.2.

And the Renilla luciferase signal (concentration: 100 uM)?
Its Renilla luciferase signal is 1.53.

`Cc1cc(Cl)ccc1OCC(=O)O` was tested. Which Renilla luciferase signal (concentration: 0.01 uM) did it give?
Its Renilla luciferase signal is 1.11.

What about the Renilla luciferase signal (concentration: 0.1 uM) of the same molecule?
The Renilla luciferase signal was 1.19.

What about the Renilla luciferase signal (concentration: 1 uM) of the same molecule?
The Renilla luciferase signal was 1.09.

And the Renilla luciferase signal (concentration: 10 uM)?
Its Renilla luciferase signal is 1.12.

What about the Renilla luciferase signal (concentration: 100 uM) of the same molecule?
The Renilla luciferase signal was 1.34.

Which results are given for `O=C(O)COc1ccc(Cl)cc1Cl` [2,4-Dichlorophenoxyacetic acid]?
Renilla luciferase signal (concentration: 0.01 uM): 1.31; Renilla luciferase signal (concentration: 0.1 uM): 1; Renilla luciferase signal (concentration: 1 uM): 0.995; Renilla luciferase signal (concentration: 10 uM): 1.02; Renilla luciferase signal (concentration: 100 uM): 1.69

What does the source list for `CCCN(CCC)c1c([N+](=O)[O-])cc(C(F)(F)F)cc1[N+](=O)[O-]` [Trifluralin]?
Renilla luciferase signal (concentration: 0.01 uM): 1.09; Renilla luciferase signal (concentration: 0.1 uM): 1.16; Renilla luciferase signal (concentration: 1 uM): 1.12; Renilla luciferase signal (concentration: 10 uM): 1.13; Renilla luciferase signal (concentration: 100 uM): 1.59

For `NS(=O)(=O)C(F)(F)C(F)(F)C(F)(F)C(F)(F)C(F)(F)C(F)(F)C(F)(F)C(F)(F)F`, which Renilla luciferase signal (concentration: 0.1 uM) is on record?
Its Renilla luciferase signal is 0.448.

What about the Renilla luciferase signal (concentration: 1 uM) of the same molecule?
Its Renilla luciferase signal is 0.567.

And the Renilla luciferase signal (concentration: 10 uM)?
Its Renilla luciferase signal is 0.447.

What about the Renilla luciferase signal (concentration: 100 uM) of the same molecule?
The Renilla luciferase signal was 0.0943.

How did the Renilla luciferase signal (concentration: 0.01 uM) turn out when `CC1(c2ccc(Oc3ccccc3)cc2)OC(=O)N(Nc2ccccc2)C1=O` (centres undefined) [Famoxadone] was run?
Its Renilla luciferase signal is 1.07.

And the Renilla luciferase signal (concentration: 0.1 uM)?
The Renilla luciferase signal was 1.08.

What about the Renilla luciferase signal (concentration: 1 uM) of the same molecule?
The Renilla luciferase signal was 1.07.

And the Renilla luciferase signal (concentration: 10 uM)?
Its Renilla luciferase signal is 0.383.

And the Renilla luciferase signal (concentration: 100 uM)?
The Renilla luciferase signal was 1.15.

What does the source list for `CC(C)(c1ccccc1)c1ccc(O)c(C(C)(C)c2ccccc2)c1` [2,4-Bis(1-methyl-1-phenylethyl)phenol]?
Renilla luciferase signal (concentration: 0.1 uM): 0.856; Renilla luciferase signal (concentration: 1 uM): 0.888; Renilla luciferase signal (concentration: 10 uM): 1.05; Renilla luciferase signal (concentration: 100 uM): 1.14

For `CCOP(=S)(OCC)SCSP(=S)(OCC)OCC` [Ethion], which Renilla luciferase signal (concentration: 0.1 uM) is on record?
Its Renilla luciferase signal is 0.929.

What about the Renilla luciferase signal (concentration: 1 uM) of the same molecule?
The Renilla luciferase signal was 0.935.

And the Renilla luciferase signal (concentration: 10 uM)?
The Renilla luciferase signal was 0.973.

And the Renilla luciferase signal (concentration: 100 uM)?
The Renilla luciferase signal was 1.13.

What does the source list for `Cc1cccc(C)c1N` [2,6-Dimethylaniline]?
Renilla luciferase signal (concentration: 0.1 uM): 0.815; Renilla luciferase signal (concentration: 1 uM): 0.773; Renilla luciferase signal (concentration: 10 uM): 0.833; Renilla luciferase signal (concentration: 100 uM): 0.897
